Compound activity as filed in PubChem.
ssDAF-12 act = S. stercoralis DAF-12 nuclear receptor activators, primary screen, cell-based, luminescence, HEK293, GRIP1 co-expression, lit1-tk-luc; AID 652126, 2013; Nuclear hormone receptor DAF-12 (Strongyloides stercoralis); HEK293 ssDAF-12/GRIP1 lit1-tk-luc reporter; % of 3 µM dafachronic acid response; activation, % at 6.8 µM; actives 1% (n = 370,000);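 active = activation above the mean over all tested compounds plus 3 SD, cut at about 0.9% in these data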;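 also: 0% = DMSO-only wells and 100% = 3 µM delta7-dafachronic acid wells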
DAX1 inh-1 = DAX1 (NR0B1) inhibitors, primary screen, cell-based, HEK293, Gal4-DAX1, luciferase luminescence; actives 0.99% (n = 340,000); AID 504766, 2011; HEK293 Gal4-DAX1 luciferase reporter; inhibition, % at 6.75 µM;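 active = inhibition above the mean over all tested compounds plus 3 SD, cut at about 4.2% in these data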;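 also: 0% = DAX1-transfected cells with DMSO and 100% = empty-vector control cells with DMSO; inhibition shows as a rise in luminescence from relieved DAX1 repression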
DAX1 inh-2 = DAX1 (NR0B1) inhibitors on StAR promoter, primary screen, cell-based, luminescence, SF-1 (NR5A1), full-length DAX-1 | HEK293T StAR-luciferase reporter, SF-1/DAX-1 repression relief | inhibition, % at 6.8 µM | actives 1.1% (n = 370,000) | AID 652010, 2013;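 active = inhibition above the mean over all tested compounds plus 3 SD, cut at about 3.6% in these data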;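 also: 0% = DAX-1 cells with DMSO and 100% = cells lacking DAX-1 with DMSO; higher inhibition means more luminescence from relief of DAX-1 repression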
hgDAF-12 ag = H. glycines DAF-12 receptor agonists, primary screen, cell-based, luminescence, HEK293, GAL4 fusion, UAS-luciferase; actives 1.8% (n = 370,000); activation, % at 6.8 µM; Nuclear hormone receptor DAF-12 (Heterodera glycines), GAL4 fusion; HEK293 GAL4-hgDAF12 UAS-luciferase reporter, agonist luminescence; normalized to butyrate control; AID 687014, 2013;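 active = activation above a cutoff set at the mean of all screened compounds plus 3 SD, cut at about 10% in these data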;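 also: 0% = DMSO wells and 100% = sodium butyrate wells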
hcDAF12 agonist = H. contortus DAF-12 nuclear receptor activators, primary screen, cell-based, luminescence, HEK293, lit1-tk-luc reporter; HEK293 hcDAF-12 lit1-tk-luc reporter; 0% DMSO, 100% Δ7-dafachronic acid; activation, % at 6.8 µM; actives 1.4% (n = 370,000);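 active = activation above the mean of all tested compounds plus 3 SD, cut at about 5.5% in these data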;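 also: 100% = response to 3 µM Δ7-dafachronic acid high control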
DAX1 inh confirm = DAX1 (NR0B1) inhibitors relieving SF-1 repression, confirmation, cell-based, luminescence, HEK293T, full-length DAX-1, SF-1 activated StAR promoter; AID 652134, 2013; actives 87% (n = 2,400); shares compounds with DAX1 inh-2; HEK293T StAR-promoter luciferase reporter, SF-1/DAX-1 repression; inhibition, % at 6.8 µM;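 active = inhibition above the average of every tested compound plus 3 SD, cut at about 3.8% in these data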;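 also: 0% = DAX-1 cells with DMSO and 100% = no DAX-1 control cells with DMSO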
Target sequence (P51843 whole entry, looked up): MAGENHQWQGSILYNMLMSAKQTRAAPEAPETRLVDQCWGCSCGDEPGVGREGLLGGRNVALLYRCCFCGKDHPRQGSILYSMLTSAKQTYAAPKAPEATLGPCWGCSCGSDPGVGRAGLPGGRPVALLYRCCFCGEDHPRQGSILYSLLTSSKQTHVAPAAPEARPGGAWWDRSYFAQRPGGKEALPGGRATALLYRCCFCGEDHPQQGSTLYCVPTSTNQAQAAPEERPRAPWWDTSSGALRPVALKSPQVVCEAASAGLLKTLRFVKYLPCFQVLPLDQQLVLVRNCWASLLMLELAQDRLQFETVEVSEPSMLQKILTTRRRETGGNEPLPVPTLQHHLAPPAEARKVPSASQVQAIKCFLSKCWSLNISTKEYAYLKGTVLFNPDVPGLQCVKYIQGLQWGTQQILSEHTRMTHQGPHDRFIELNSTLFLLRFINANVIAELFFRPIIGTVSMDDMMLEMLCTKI
SF1 mutant ctr = StAR reporter signal changes without DAX1, counter-screen for DAX1 inhibitor project, cell-based, luminescence, AF-2 mutant SF-1, transactivation; shares compounds with DAX1 inh-2; HEK293 StAR-luciferase, SF-1 AF2 mutant; inhibition, % at 6.8 µM; actives 78% (n = 2,400);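 active = inhibition above the mean of all tested compounds plus 3 SD, cut at about 3% in these data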;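 also: 0% = DAX-1 transfected cells with DMSO and 100% = cells without DAX-1 with DMSO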
An asterisk follows results filed as active; nt = no result shown. The list is not random: actives were taken first. Their share in the collection is about 4.1%.

SMILES	ssDAF-12 act	DAX1 inh-1	DAX1 inh-2	hgDAF-12 ag	hcDAF12 agonist	DAX1 inh confirm	SF1 mutant ctr
CCOC(=O)NNc1nncc2ccccc12	-1	0	3	-1	0	nt	nt
CSc1nsc(SCC(=O)Nc2ccc(O)c(C(=O)O)c2)n1	0	0	0	1	2	nt	nt
Cc1cc2oc(C(=O)Nc3nonc3C)c(C)c2cc1C	-1	2	7.8*	8	4	13*	7.2*
CCc1nnc(NC(=O)Nc2ccc(OC)cc2)s1	-1	0	1	4	0	nt	nt
CN(C)C(=O)c1c(NC(=O)c2ccco2)sc2c1CCCCC2	-1	0	0	1	-2	nt	nt
COC(=O)[C@]12C[C@H](CC(=O)NCCCCc3ccccc3)C(=O)N(Cc3ccco3)C1=C[C@H](COCc1ccccc1)O[C@@H]2C	-1	nt	-1	4	-1	nt	nt
Cc1ccc(C2=NNC(c3cccc(F)c3)S2)cc1 (stereo unspecified)	1.6*	-2	9.5*	17*	14*	11*	5.2*
O=C1CC(NCCc2ccccc2)C(=O)N1CCc1ccccc1 (stereo unspecified)	-1	0	0	1	1	nt	nt
COc1ccc(-c2nc3ccccn3c2CN2CCN(c3ccccc3F)CC2)cc1	-1	4.4*	1	6	0	nt	nt
CCOC(=O)C1=NOC(C(=O)Nc2cc(C)cc(C)c2)(C(=O)C2CC2)C1 (stereo unspecified)	-1	nt	1	1	-2	nt	nt
CC(C)C(=O)Nc1ccc(-c2nc3cccnc3o2)cc1	0	0	4.5*	13*	5.9*	12*	4.1*
COc1ccc(OC)c2sc(NC(=O)c3cccc(N4C(=O)CCC4=O)c3)nc12	-1	4.5*	1	6	1	nt	nt
CCOC(=O)c1nn(-c2ccc3c(c2)OCCO3)cc1O	-1	0	8.0*	13*	3	9.7*	5.7*
CC(C)(C)c1ccc(C(=O)NC(=S)NNC(=O)COc2ccccc2)cc1	0	1	12*	11*	2	2	2
Cc1cc(NC(=O)CSc2ccc(-c3ccc(Br)cc3)nn2)no1	0	1	5.3*	7	3	0	0
Cc1ccc(OCc2cc(C(=O)N3CCN(C4CCCCC4)CC3)no2)cc1C	-1	2	6.4*	4	2	6.5*	4.1*
COc1ccc(N=C2C(=S)N(c3ccc(OC)cc3)C(=NS(=O)(=O)c3ccccc3)N2c2ccccc2)cc1	0	2	8.2*	13*	5	2	4.2*
Fc1ccc(COc2ccc(C(=S)N3CCCC3)cc2)cc1	0	4.3*	2	6	1	nt	nt
N/C(=N\OC(=O)c1ccoc1)c1ccc(Br)cc1	0	2	9.5*	8	3	11*	6.9*
COC(=O)[C@H]1[C@H]2C[C@@H]3c4[nH]c5cc(OC)ccc5c4CCN3C[C@H]2C[C@@H](OC(=O)c2cc(OC)c(OC)c(OC)c2)[C@@H]1OC	-1	0	0	-4	-1	nt	nt
Cc1ccc(NC(=O)N2CCCc3ccccc32)cc1	-1	1	3	3	2	nt	nt
